JMJD2A Tudor inh: blocks the human JMJD2A Tudor domain; O75164; AlphaScreen JMJD2A-Tudor / H3K4me3 peptide binding; Potency, µM (series often up to 114 µM), for inactives: at the highest dose activity change, negative = inhibition, actives largely listed as inhibitors; 390,000 compounds, 4.4% hits; AID 504339; further: on the % scale 0 is the no-effect control and ±100 the full control effect; nearly all actives have a fitted effect of over 50% in size
ALOX12 inh: ALOX12 (human) lipoxygenase inhibition | 580,000 compounds, 1.1% hits | purified 12hLO, xylenol orange hydroperoxide absorbance | Potency, µM (doses to about 108 µM), for inactives: at the highest dose activity change, negative = inhibition, usual class: inhibitors | AID 1671190; further: on the % scale 0 is the no-effect control and ±100 the full control effect
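Purified human 12hLO (150 nM final) in 25 mM Hepes, 0.01% Triton X-100, pH 7.0 was preincubated 15 min at room temperature with compound. Then 40 uM arachidonic acid was added, 30 min. Hydroperoxide was read by Fe-XO absorbance ratio 573/405 nm.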
HP1b chromo inh: HP1-beta chromodomain-methylated histone interaction inhibition. P83916. AlphaScreen HP1-beta / biotin-H3K9me3 peptide binding. Potency, µM (titrated, usually from 114 µM), inactives show at the highest dose activity change, negative = inhibition, most hits filed as inhibitors. 390,000 compounds, 0.56% hits; further: nearly all actives have a fitted effect of over 70% in size
Target sequence (P83916 whole entry, looked up): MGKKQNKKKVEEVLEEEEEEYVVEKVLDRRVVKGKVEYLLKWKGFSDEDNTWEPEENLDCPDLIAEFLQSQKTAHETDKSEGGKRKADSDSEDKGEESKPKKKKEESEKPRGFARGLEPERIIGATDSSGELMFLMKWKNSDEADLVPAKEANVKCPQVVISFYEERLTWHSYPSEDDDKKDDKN
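AlphaScreen: HP1-beta (50 nM) preformed 30 min with biotin-H3(1-18)K9me3 peptide (50 nM) in PBS pH 7.4, 0.01% Tween-20. Compound added for 30 min at RT, then streptavidin donor/nickel chelate acceptor beads (10 ug/mL) for 30 min.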
PLK1 PBD block: blocks phosphopeptide binding to human PLK1 polo-box domain | P53350 | Plk1 PBD binding of FITC phosphopeptide, fluorescence polarization | Potency, µM, for the others: max response, negative = inhibition, actives largely listed as inhibitors | 360,000 compounds, 2.8% hits; further: series mostly up to about 57 µM; on the % scale 0 is the no-effect control and ±100 the full control effect; nearly all actives have a fitted effect of over 65% in size
G9a block: blocks human histone lysine methyltransferase G9a. Q96KQ7. 350,000 compounds, 8.8% hits. AID 504332. G9a H3K9 monomethylation, AlphaScreen, 2 h. Potency, µM (series often up to 102 µM), without a hit: at the highest dose activity, negative = inhibition, usual class: inhibitors; further: on the % scale 0 is the no-effect control and ±100 the full control effect; nearly all actives have a fitted effect of over 75% in size
Target sequence (Q96KQ7 913-1193 limits assumed): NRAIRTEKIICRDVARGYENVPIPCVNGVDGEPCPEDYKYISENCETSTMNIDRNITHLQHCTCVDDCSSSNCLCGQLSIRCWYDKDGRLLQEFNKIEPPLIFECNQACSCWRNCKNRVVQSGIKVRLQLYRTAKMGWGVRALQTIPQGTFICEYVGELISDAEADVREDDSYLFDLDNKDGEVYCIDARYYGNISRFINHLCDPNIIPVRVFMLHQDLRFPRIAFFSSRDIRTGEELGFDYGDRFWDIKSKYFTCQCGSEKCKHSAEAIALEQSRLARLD
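AlphaScreen detection with an anti-monomethyl H3K9 antibody quantified product after a 2 h room-temperature reaction containing 500 nM biotinylated H3K9 peptide, 20 µM SAM and 20 nM enzyme, which had been preincubated 15 min with compound.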
BAZ2B block: BAZ2B (human) inhibition. Q9UIF8. AlphaScreen BAZ2B-H3K14Ac peptide displacement. Potency, µM (doses to about 114 µM), for inactives: top-dose activity change, negative = inhibition, actives largely listed as inhibitors. 360,000 compounds, 4.4% hits. AID 504333; further: on the % scale 0 is the no-effect control and ±100 the full control effect; nearly all actives have a fitted effect of over 60% in size
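AlphaScreen displacement: compounds (up to 110uM) incubated 30 min at room temperature with a preformed 50 nM BAZ2B/50 nM biotinylated H3K14Ac peptide complex in PBS pH 7.4 with Tween-20. Donor and acceptor beads at 10 ug/mL final added, 20 min light-protected before reading.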
* hit, by the source's call; ? = inconclusive; . = no result given; ! = not active in a repeat; [ ] = another dose, or the depositor's remark. Only some compounds are listed: those with a hit (about 9% of all), similar ones and a draw of the others. The call rests on the fitted dose curve; in most records, active means well fitted curve in the direction sought with a large enough effect; inconclusive means small, poorly fitted or top-dose-only effect, or another doubt; inactive means no such curve, though single readings can be large; an effect the other way counts as inactive or inconclusive. Potency means the concentration at half of the fitted maximal effect.

SMILES	JMJD2A Tudor inh	ALOX12 inh	HP1b chromo inh	PLK1 PBD block	G9a block	BAZ2B block
CC(=O)Nc1ccc(SCC(Cc2ccccc2)N2CCN(CC(C)C)CCC2=O)cc1 (stereo not given)	-20%	.	39%	.	.	.
C/C(=N\NC(=O)c1ccc(N2CCCC2=O)cc1)c1ccc(O)cc1O	-21%	2%	54%	-19%	.	-5%
CC(=O)c1c(N2CCCC2)[nH]c(-c2ccccc2)nc1=S	-22%	45µM*	4%	-15%	?	?
CCn1nc(NC(=O)c2ccccn2)c2cc3cc(C)ccc3nc21	-3%[11.4 µM]	7%	79%	24µM*	138%	84%
CC(/C=C/C=C(\C)C(=O)O[C@@H]1O[C@H](CO[C@@H]2O[C@H](CO)[C@@H](O)[C@H](O)[C@H]2O)[C@@H](O)[C@H](O)[C@H]1O)=C\C=C\C=C(C)\C=C\C=C(/C)C(=O)O[C@@H]1O[C@H](CO[C@@H]2O[C@H](CO)[C@@H](O)[C@H](O)[C@H]2O)[C@@H](O)[C@H](O)[C@H]1O	.	?	.	.	18µM*	.
CCOc1ccc(N2C(=O)CC(N3CCN(C4CCc5ccccc5C4)CC3)C2=O)cc1 (stereo not given)	-16%	0%	13%	-5%	-2%	-2%
CCCOc1ccc(-c2c(C(=O)N/N=C(\C)c3ccco3)nnn2-c2nonc2N)cc1	-26%	10%	59%	-8%	-6%	17%
O=C(Nc1nnc(S(=O)(=O)N2CCCCCC2)s1)c1ccc(Br)cc1	?	-3%	?	-13%	14µM*!	-39%
COC(=O)CCc1sc(NC2CCCCC2)nc1-c1ccc(OC)cc1	?	?	?	-28%	13µM*	?
CCOC(=O)c1c(NC(=O)c2ccco2)sc2c1CCCCC2	83%	-16%	147%	-6%	162%	96%
O=C(O)C1Cc2ccccc2CN1C(=O)COc1ccc(Cl)cc1 (stereo not given)	-1%	-65%	18%	-5%	45µM*	-19%
CCCCn1c(=S)[nH]c2ccc(N3CCOCC3)cc2c1=O	.	.	.	.	20µM*	-17%
C=CCc1ccc(OCCCOc2ccc(C(=O)O)cc2)c(OC)c1	-14%	-7%	7%	-7%	-30%	-11%
COc1ccc(CC(=O)Nc2cccc(C(C)=O)c2)cc1S(=O)(=O)N1CCOCC1	-8%	-15%	28%	-3%	18%[12.7 µM]	7%
COc1cc(NC(=S)Nc2ncccc2C)cc(OC)c1OC	-32%	16µM*	14%	-13%	10µM*	?
Cc1ccc(/C=C/c2ccc3cccc(O)c3n2)cc1C	.	5%	.	.	.	.
COc1ccc(CNC(=O)c2ccc(S(=O)(=O)N3CCOCC3)cc2)cc1	1%	-5%	25%	-2%	-23%	-2%
CSc1ncccc1C(=O)NC1CC(=O)N(CC2CCCCC2)C1 (stereo not given)	.	35%	.	.	.	.
CC1CCC2C(=O)N(c3ccc(NC4CCN(Cc5ccccc5)CC4)c([N+](=O)[O-])c3)C(=O)C2C1 (stereo not given)	32µM*	-11%	?	8%	40µM*	35µM*
NC(=O)C1CCN(C(=O)C[C@@H]2CCNC[C@@H]2Cc2cc(COc3ccccc3)on2)CC1	.	14%	.	.	.	.
Cc1ccc(NS(=O)(=O)c2cccc(C(=O)NCCc3c[nH]c4ccccc34)c2)c(C)c1	?	-23%	5%	-1%	?	-35%
CC(c1cccs1)N(C)S(C)(=O)=O (stereo not given)	.	10%[176 µM]	.	.	.	.
COc1ccc(OC)c2c(C)cc(N3CCN(C(=O)c4ccc(C)cc4)CC3)nc12	?	-3%	-36%	-4%	?	50µM*
CSc1ncccc1C(=O)NCC(=O)Nc1ccc(F)c(F)c1	-11%	0%	29%	-1%	3.2µM*	0%
CC(=NNC(=S)N1CCC1)c1ccccn1	20µM*	50µM*	15%	-1%	.	.
SMILES	JMJD2A Tudor inh	ALOX12 inh	HP1b chromo inh	PLK1 PBD block	G9a block	BAZ2B block
COC(=O)CN1C(=O)[C@@H]2C[C@@H](O)CN2C2(CN(Cc3ccc(OC)c4ccccc34)C2)C1=O	.	0%	.	.	.	.
O=C(NCc1cccc(Cl)c1)c1oc(=O)c2ccccc2c1-c1ccccc1	-13%	-3%	18%	.	-1%[59 µM]	-6%
CCCC(C)Nc1ncnc2c1CN(C1CCCNCC1)C(=O)CN2C (stereo not given)	.	-26%[6.33 µM]	.	.	.	.
CC(C)Cc1c2c([nH]c(=S)c1C#N)CCCC2	56µM*	?	-24%	27µM*	2.2µM*	-30%
CN(C(=O)CSc1nc2ccccc2s1)c1c(N)n(Cc2ccccc2)c(=O)[nH]c1=O	-15%	-1%	25%	?	25µM*	-3%
CCC(CC)C(=O)Nc1sc2c(c1C#N)CCC(C)C2 (stereo not given)	.	-23%	.	.	.	.
COCCN(C(=O)COC(=O)c1cccs1)c1c(N)n(Cc2ccccc2)c(=O)[nH]c1=O	5%	-2%	25%	3%	5%	-3%
CCCCc1ccc(-n2nc3cc(C)c(NC(=O)Cc4ccccc4)cc3n2)cc1	50µM*	?	10%	.	1.4µM*	?
COc1ccc(-c2cc(N3CCN(C(=O)c4ccccc4Br)CC3)n[nH]2)cc1	.	68%	.	.	.	.
NS(=O)(=O)c1ccc(NC(=O)Nc2ccc(S(N)(=O)=O)cc2)cc1	-18%	111%	24%	3%	0%	6%
Nc1nc(-c2ccccc2)c(-c2ccccc2)s1	?	?	-31%	?	40µM*	2%[57.1 µM]
Cc1cc(NC(=O)COC(=O)C2CC(=O)N(c3cccc(C)c3C)C2)no1 (stereo not given)	-13%	5%	4%	-4%	18%[59 µM]	0%
O=C(Nc1ccc2nc(-c3ccco3)c(-c3ccco3)nc2c1)NC1CC1	20µM*	.	35µM*	?	?	11µM*
Clc1ccc(Cl)c(OCCCCNCc2ccccc2)c1	1.3µM*	?	?	-4%	?	?
CC(=O)N[C@H]1[C@H]([C@H](O)[C@H](O)CO)OC(C(=O)O)=C[C@@H]1N=C(N)N	.	-10%[22.9 µM]	.	.	.	.
CCCSc1nc2sc3c(c2c(=O)[nH]1)CC(C)CC3 (stereo not given)	-14%	13%	24%	-2%	-4%	-18%
CC(=O)Nc1ccc2c(c1)nc(CCn1ccnc1C)n2C	.	-8%	.	.	.	.
CN(C)S(=O)(=O)c1cccc(NC(=S)Nc2cccc3cnccc23)c1	-35%	?	?	17µM*	.	18%
CCN1CCC(O)(/C=C/c2ccc(C(C)C)cc2)C(C(=O)/C=C/c2ccc(C(C)C)cc2)C1 (stereo not given)	32µM*	1.8µM*	?	-29%	.	.
O=C(/C=C/c1ccccc1[N+](=O)[O-])OCc1ccccc1F	.	-22%	.	.	.	.
Cc1ccc(C)c(NC(=O)CCn2nc(C)cc2C)c1	-5%	0%	15%	2%	-4%[12.7 µM]	5%
COc1cc2c(ccc3cc(OC)c(OC)c(O)c32)cc1O	10µM*	?	?	?	?	7.1µM*
COC(=O)C1=C(C)NC(=O)/C1=C\c1cccs1	-25%	-20%	4%	-6%	-20%	-5%

High-throughput results (PubChem)
